Here are results for 11 molecules from ChEMBL document CHEMBL3988442, “University of Dundee, Small-Polar-MMV Screening Library” (2021).

For some of these results: Measured potencies and affinities stand elsewhere.

Holding throughout (design): scale not given: direction of the effect not stated beside the values
In test [1] the target is Protein translocase subunit SecA (Escherichia coli (strain K12)) (UniProt P10408). Nature of the test: Assay to Identify E. coli SecA ATPase Inhibitors. Conditions: 30 µM. The class given is functional.
Chain of Protein translocase subunit SecA (Escherichia coli (strain K12)) (P10408 whole entry): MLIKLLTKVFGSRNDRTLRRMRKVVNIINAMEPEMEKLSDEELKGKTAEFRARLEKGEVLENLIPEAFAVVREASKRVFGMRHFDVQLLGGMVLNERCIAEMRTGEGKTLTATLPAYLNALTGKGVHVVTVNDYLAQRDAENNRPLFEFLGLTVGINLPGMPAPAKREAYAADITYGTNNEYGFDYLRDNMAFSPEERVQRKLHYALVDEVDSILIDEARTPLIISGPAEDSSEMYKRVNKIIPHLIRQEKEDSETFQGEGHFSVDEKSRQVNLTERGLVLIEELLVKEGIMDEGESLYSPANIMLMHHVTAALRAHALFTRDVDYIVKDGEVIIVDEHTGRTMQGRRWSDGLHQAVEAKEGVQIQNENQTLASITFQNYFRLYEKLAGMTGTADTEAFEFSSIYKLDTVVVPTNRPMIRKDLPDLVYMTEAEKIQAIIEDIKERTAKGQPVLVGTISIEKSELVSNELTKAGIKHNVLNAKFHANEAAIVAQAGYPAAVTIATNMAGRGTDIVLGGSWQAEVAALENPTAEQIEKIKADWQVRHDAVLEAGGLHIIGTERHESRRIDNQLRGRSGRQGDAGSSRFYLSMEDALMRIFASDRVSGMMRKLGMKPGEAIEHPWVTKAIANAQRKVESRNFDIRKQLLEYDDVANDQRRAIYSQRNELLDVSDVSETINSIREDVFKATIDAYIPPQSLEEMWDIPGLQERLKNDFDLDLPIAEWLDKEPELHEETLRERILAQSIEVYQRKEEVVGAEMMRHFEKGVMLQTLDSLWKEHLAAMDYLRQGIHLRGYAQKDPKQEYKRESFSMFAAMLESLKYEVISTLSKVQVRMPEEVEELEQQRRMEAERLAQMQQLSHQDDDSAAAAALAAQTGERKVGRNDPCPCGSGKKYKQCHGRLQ
The target in test [2] is T1, Ubiquitin-activating enzyme e1, putative (Leishmania donovani (strain BPK282A1)) (UniProt E9BSI1).
T1 sequence (whole entry): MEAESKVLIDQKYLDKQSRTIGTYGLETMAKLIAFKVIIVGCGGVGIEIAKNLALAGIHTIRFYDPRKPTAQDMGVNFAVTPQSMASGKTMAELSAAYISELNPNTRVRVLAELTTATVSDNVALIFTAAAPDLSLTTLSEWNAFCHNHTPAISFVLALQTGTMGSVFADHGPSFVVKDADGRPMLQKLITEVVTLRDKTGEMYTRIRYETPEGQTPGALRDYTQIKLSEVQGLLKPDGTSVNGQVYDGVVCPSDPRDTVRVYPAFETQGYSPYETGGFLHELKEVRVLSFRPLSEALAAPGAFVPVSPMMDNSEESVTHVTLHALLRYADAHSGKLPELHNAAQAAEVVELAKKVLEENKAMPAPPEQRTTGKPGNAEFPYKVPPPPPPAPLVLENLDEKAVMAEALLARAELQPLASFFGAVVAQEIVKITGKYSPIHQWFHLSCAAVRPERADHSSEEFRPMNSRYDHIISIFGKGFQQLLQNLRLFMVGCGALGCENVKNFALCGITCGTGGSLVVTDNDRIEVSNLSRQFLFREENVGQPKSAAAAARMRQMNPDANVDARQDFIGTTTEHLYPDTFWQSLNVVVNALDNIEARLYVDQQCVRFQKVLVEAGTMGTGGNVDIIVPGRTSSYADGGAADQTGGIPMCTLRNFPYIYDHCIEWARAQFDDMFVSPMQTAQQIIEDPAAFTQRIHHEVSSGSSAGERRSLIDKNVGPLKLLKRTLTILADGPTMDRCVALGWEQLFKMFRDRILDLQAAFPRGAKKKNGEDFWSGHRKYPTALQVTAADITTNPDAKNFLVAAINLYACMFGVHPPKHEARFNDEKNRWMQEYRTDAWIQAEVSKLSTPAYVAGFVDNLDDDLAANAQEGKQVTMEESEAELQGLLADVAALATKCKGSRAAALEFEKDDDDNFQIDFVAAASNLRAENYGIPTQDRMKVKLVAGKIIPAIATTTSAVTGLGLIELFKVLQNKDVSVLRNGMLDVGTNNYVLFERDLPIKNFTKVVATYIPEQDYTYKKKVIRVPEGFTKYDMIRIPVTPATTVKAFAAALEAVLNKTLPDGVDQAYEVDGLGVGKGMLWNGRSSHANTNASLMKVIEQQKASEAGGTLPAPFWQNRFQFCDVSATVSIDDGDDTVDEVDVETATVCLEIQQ
Nature of the test: Leishmania donovani Ubiquitin Activating Enzyme (LdE1). The class given is functional. Conditions: 30 µM.

For test [3], the target named is AMP-activated protein kinase, AMPK (Homo sapiens) (UniProt P54646+O43741+P54619+Q9UGJ0+Q9Y478+Q13131+Q9UGI9). Nature of the test: AMP-dependent Kinase enzyme assay. An in vitro enzyme assay that detects ADP turnover that is directly proportional to AMPK activity. This uses naive AMPK that is activated during the assay with MK-8722. The class given is functional. Conditions: 30 µM.

For test [4], the target named is Sialic acid-binding Ig-like lectin 9 (Homo sapiens) (UniProt Q9Y336). Nature of the test: Hs-Siglec9 ALPHAscreen SOP 20170721. Particulars: 10 µM. A general note: In Alpha technology, singlet oxygen from a donor bead excites a nearby acceptor bead.
Chain of Sialic acid-binding Ig-like lectin 9 (Homo sapiens) (Q9Y336 whole entry): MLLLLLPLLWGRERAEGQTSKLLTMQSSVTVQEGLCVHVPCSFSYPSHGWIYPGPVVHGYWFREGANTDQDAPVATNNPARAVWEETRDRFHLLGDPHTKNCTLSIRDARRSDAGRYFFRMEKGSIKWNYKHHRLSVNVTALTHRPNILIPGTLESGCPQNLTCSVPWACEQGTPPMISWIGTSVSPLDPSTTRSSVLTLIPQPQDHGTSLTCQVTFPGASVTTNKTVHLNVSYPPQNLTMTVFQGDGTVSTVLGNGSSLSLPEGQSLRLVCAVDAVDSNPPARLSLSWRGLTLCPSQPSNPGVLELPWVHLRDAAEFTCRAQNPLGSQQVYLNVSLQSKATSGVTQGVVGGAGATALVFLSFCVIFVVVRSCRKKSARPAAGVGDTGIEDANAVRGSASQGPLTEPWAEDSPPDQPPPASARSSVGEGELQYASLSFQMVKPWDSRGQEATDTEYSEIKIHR
The subject of test [5] is Trypanosoma cruzi. Nature of the test: Trypanosoma cruzi phosphomannomutase and mannose-1-phosphate guanylyltransferase assay. The class given is functional. Conditions: 10 µM.
For test [6], the target named is T2, Arginase-2, mitochondrial (Homo sapiens) (UniProt P78540).
T2 sequence (whole entry): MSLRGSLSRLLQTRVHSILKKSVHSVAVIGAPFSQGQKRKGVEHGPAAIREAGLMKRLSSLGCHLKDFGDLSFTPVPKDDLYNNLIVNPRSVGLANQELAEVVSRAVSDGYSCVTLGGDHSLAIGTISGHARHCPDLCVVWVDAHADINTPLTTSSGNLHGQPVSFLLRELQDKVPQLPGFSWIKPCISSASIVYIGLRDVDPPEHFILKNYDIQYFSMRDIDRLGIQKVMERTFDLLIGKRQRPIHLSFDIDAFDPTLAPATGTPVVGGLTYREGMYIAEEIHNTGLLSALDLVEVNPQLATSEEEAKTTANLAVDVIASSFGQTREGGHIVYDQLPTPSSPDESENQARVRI
Nature of the test: in vitro enzyme assay to detect the production of urea directly proportional to the activity of Arginase II. Note: in the data most compounds retested in dose-response had high values. The class given is functional. Particulars: 33.3 µM.

For test [7], the target named is T3, Proteasome subunit beta (Trypanosoma cruzi) (UniProt O96673).
T3 sequence (whole entry): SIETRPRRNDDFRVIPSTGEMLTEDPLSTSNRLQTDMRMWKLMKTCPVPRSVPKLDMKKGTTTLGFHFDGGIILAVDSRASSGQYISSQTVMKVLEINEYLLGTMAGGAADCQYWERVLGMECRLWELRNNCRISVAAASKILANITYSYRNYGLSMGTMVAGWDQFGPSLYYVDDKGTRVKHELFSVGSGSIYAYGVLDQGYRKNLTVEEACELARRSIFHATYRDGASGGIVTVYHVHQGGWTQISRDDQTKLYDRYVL
Nature of the test: Trypanosoma cruzi proteasome chymotrypsin-like activity (TcProtChymo) assay. Note: in the data most compounds retested in dose-response had high values. The class given is functional. Conditions: 9.37 µM.

Test [8] is filed under the species Homo sapiens. Kind of test: To identify inhibition of the IFN signalling (Jak-Stat) pathway via expression of an eGFP reporter gene under the control of an IFN-stimulated response element (ISRE) containing MxA promoter. The class given is functional. Conditions: 30 µM. In general terms: Reporter assays use an easily measured gene product as a stand-in for the process of interest.

Test [9] has as its target T4, Tyrosyl-tRNA synthetase, putative (Trypanosoma cruzi (strain CL Brener)) (UniProt Q4DSP6).
T4 sequence (whole entry): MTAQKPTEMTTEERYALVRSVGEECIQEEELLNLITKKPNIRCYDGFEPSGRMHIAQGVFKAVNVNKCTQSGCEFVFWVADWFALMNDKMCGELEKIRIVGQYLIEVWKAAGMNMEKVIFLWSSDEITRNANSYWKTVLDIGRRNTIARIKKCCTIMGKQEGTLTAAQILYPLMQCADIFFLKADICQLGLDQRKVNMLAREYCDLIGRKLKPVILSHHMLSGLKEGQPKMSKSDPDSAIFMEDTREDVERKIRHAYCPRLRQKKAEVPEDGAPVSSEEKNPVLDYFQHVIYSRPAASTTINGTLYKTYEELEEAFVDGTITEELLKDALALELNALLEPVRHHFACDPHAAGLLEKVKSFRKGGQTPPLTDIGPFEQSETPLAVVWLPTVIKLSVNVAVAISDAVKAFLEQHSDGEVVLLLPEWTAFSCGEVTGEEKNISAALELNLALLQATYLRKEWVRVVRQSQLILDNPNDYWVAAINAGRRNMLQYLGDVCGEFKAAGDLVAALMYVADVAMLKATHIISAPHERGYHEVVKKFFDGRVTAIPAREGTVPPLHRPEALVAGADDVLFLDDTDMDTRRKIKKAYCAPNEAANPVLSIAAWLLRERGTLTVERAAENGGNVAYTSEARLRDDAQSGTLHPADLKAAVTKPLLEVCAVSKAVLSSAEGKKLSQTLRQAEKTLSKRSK
Nature of the test: Trypanosoma cruzi tyrosyl tRNA synthetase (TcYRS) _High Tyrosine SOP. Note: in the data most compounds retested in dose-response had high values. The class given is functional. Conditions: 30 µM.

Test [10] has as its target T4, Tyrosyl-tRNA synthetase, putative (Trypanosoma cruzi (strain CL Brener)). Kind of test: Trypanosoma cruzi tyrosyl tRNA synthetase (TcYRS) SOP. The class given is functional. Particulars: 30 µM.
Test [11] addresses Chromo domain-containing protein 1 (Saccharomyces cerevisiae (strain ATCC 204508 / S288c) (Baker's yeast)) (UniProt P32657). Nature of the test: ScCHD-1 Enzyme Inhibition Assay. Note: in the data most compounds retested in dose-response had high values. The class given is functional. Particulars: 30 µM.

Chain of Chromo domain-containing protein 1 (Saccharomyces cerevisiae (strain ATCC 204508 / S288c) (Baker's yeast)) (P32657 whole entry, the tested form may be a part): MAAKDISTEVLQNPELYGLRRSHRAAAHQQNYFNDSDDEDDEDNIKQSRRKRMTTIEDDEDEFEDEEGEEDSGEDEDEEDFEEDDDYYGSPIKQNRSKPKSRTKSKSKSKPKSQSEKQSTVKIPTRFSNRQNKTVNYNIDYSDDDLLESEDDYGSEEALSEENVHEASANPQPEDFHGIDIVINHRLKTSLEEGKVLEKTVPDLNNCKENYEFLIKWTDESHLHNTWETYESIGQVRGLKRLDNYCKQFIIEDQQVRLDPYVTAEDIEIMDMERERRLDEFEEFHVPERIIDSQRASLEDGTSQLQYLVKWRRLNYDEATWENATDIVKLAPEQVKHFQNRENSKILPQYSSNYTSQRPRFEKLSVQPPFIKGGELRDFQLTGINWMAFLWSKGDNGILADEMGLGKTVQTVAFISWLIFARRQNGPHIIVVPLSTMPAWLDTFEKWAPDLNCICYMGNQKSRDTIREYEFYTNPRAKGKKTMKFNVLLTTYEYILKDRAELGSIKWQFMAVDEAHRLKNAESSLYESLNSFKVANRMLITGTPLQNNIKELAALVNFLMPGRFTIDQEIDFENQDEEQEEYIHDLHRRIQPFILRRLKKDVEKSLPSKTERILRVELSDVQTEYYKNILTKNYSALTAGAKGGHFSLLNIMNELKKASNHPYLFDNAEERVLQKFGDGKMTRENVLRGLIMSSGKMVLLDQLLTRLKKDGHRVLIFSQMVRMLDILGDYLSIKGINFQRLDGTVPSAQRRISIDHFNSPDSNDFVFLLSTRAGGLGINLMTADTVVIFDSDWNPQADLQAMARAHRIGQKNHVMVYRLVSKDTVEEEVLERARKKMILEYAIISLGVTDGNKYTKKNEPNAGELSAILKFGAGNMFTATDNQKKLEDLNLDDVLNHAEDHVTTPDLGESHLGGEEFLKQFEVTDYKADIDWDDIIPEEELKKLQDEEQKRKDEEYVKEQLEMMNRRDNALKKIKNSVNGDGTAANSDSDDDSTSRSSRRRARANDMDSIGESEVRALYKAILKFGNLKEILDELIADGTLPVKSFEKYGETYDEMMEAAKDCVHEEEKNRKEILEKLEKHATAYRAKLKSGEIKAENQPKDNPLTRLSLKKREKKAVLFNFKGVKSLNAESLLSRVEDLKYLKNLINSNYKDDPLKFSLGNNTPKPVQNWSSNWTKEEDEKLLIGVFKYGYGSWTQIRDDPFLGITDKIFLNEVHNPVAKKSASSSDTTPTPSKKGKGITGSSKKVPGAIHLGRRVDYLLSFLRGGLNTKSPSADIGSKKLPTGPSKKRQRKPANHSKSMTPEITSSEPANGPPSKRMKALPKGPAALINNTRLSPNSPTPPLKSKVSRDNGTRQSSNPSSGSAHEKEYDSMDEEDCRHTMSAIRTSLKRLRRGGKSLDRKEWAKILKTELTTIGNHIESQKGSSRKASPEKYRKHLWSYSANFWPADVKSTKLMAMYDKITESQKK

With `O=C(c1n[nH]c2c1CCN(Cc1nccs1)C2)N1CCCC1`, the Percent Effect is -4.94% in test [1]; 5.41% in test [2]; -4.39% in test [3]; 22.5% in test [4]; 4.4% in test [5]; 0.744% in test [6]. In addition, the Percent Effect in test [7] is 8.33%; in test [8] it was -0.319%; in test [9] it was 5.38%; in [10] it was 6.17%; in test [11], -10.3%.
In the case of `CC(C)CN1CCC(NC(=O)c2ccc(F)cc2I)CC1`, the Percent Effect in test [1] is -4.38%; in [2], 23.6%; in test [3], -16%; in test [4], 29.2%; in test [5], 7.48%; in test [6] it was 39.7%. In addition, the Percent Effect in [7] is 8.6%; in [8], -5.59%; in test [9], 4.21%; in [10] it was 17.9%; in test [11] it was -10.3%.
On to `COCCn1ccnc1C1CCCN(C(=O)CSCC2CC2)C1` (stereo unspecified), for which the Percent Effect in test [1] is -1.08%; in test [2], 6.94%; in [3], -7.23%; in test [4], -0.00565%; in [5] it was 4.37%; in test [6], 0%. Also, the Percent Effect is 19.1% in test [7]; 1.07% in [8]; 3.16% in test [9]; 7.69% in test [10]; -0.19% in test [11].
With `O=C(O)CCc1cccc(C2CCCN2Cc2ccc(F)c(F)c2)n1` (stereo unspecified), the Percent Effect was -3.79% in [1]; 4.05% in test [2]; 1.3% in test [3]; 8.61% in test [4]; 1.78% in test [5]; 1.62% in test [6]. Moreover, the Percent Effect in [7] was 1.09%; in [8], 0.308%; in test [9], 6.45%; in test [10] it was 14.3%; in [11] it was -20.7%.
Consider `CC(C)NC(=O)c1nnn(-c2cccc(C(F)(F)F)c2)c1N`, for which the Percent Effect in test [1] is -2.18%; in [2], -4.17%; in test [3] it was -2.65%; in [4], -0.424%; in test [5] it was 6.51%; in [6], -4.86%. For the same molecule, the Percent Effect in test [7] was 4.04%; in test [8], 11.5%; in [9], 0%; in [10], 0%; in test [11], -1.24%.
As to `Fc1cccc(-c2nc(CN3CCOC(Cn4cncn4)C3)co2)c1` (stereo unspecified), the Percent Effect in [1] was -1.25%; in [2], 0%; in test [3], 1.03%; in test [4], 1.46%; in test [5], 8.97%; in [6] it was -1.14%. Moreover, the Percent Effect is 4.67% in test [7]; -3.37% in test [8]; 0.493% in [9]; 3.8% in test [10]; -3.88% in test [11].
Regarding `Cc1[nH]ncc1CCCNC(=O)Nc1ccc(C#N)cc1`, the Percent Effect in test [1] is -1.53%; in test [2] it was 5.41%; in test [3] it was 8.53%; in [4] it was 1.92%; in test [5] it was 3.28%; in test [6], 2.38%. Besides, the Percent Effect in test [7] is 7.41%; in test [8] it was 15.2%; in test [9], 7.94%; in test [10], 9.76%; in test [11] it was -1.92%.
For the molecule `COCC1CN(S(C)(=O)=O)Cc2ncn(CC3CC3)c21` (stereo unspecified), the Percent Effect in test [1] is -4.92%; in test [2], 13.5%; in test [3] it was -0.0233%; in test [4] it was -3.08%; in [5], -5.38%; in test [6], 0.248%. For the same molecule, the Percent Effect in test [7] was 14.2%; in [8] it was 27.2%; in test [9] it was 4.3%; in test [10] it was 8.64%; in test [11], -3.62%.
In the case of `CCc1noc(CNc2ccc(C(=O)N3CCCC(C)C3)cc2C)n1` (stereo unspecified), the Percent Effect in [1] was -4.09%; in test [2], 0%; in [3] it was 2.37%; in test [4] it was 9.47%; in test [5], 1.69%; in test [6], 3.2%. Besides, the Percent Effect was 3.88% in test [7]; 9.39% in test [8]; 4.85% in test [9]; 2.44% in [10]; -8.29% in [11].
Turning to `COc1ccc(-c2noc(CN3CCOCC3C)n2)cc1OC` (stereo unspecified), the Percent Effect in [1] was -2.2%; in test [2], 18.9%; in test [3], -11.1%; in test [4] it was 15.8%; in test [5], 0.0943%; in test [6], -6.81%. In addition, the Percent Effect in [7] is 8.83%; in test [8], 28.9%; in test [9], 5.42%; in [10], 16.1%; in test [11] it was -11%.
`c1cnc(-c2nc(CN3CCOC(Cn4cncn4)C3)cs2)nc1` (stereo unspecified): the Percent Effect in test [1] is -3.88%; in test [2], 29.7%; in test [3], -7.99%; in [4], -4.32%; in test [5], -0.66%; in test [6], -12.8%. Also, the Percent Effect in [7] is 9.91%; in test [8] it was 18.1%; in [9], 1.48%; in [10], 13.6%; in [11] it was -6.92%.
